Results taken from PubChem BioAssay.
Measured potencies and affinities stand elsewhere. Records with an inconclusive call do not appear. Active and inactive are the calls of the source.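 How the source made its calls, unless noted: active means fitted dose curve reaches 40% lysis signal rise at or below the highest valid concentration tested for that sample; inconclusive means flat fit between 30% and 70%, or poor curve fit; inactive means signal falls, stays flat within 30%, or no crossing.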

Assay: Cryptococcus neoformans growth inhibition, dose response, Alamar Blue, cherry-picks (AID 686998;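 active means falling signal with fitted half-maximal potency no higher than twice the top valid tested dose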)
Details: 24 h; series mostly up to 35 µM

outcome, inactive:
CN1CCN(C(=O)C[C@@H]2CC[C@H]3[C@@H](COC[C@H](O)CN3C(=O)Cc3ccccc3)O2)CC1, O=C(Cc1ccccc1)N[C@H]1C=C[C@@H](CC(=O)N2CCOCC2)O[C@H]1CO, CNC[C@H]1OCCCC[C@H](C)Oc2ccc(NC(=O)CCCN(C)C)cc2C(=O)N([C@H](C)CO)C[C@@H]1C, CN1[C@@H]2c3ccc(-c4cccnc4)c(=O)n3C[C@@H]2[C@@H](CO)[C@@H]1C(=O)N1CCc2ccccc2C1, C[C@@H]1CCCCO[C@H](CN(C)C(=O)c2ccccc2)[C@@H](C)CN([C@@H](C)CO)C(=O)c2cc(NC(=O)c3ccccc3)ccc2O1

Assay: inducers of Cryptococcus neoformans cell lysis, dose response, AK release luminescence, cherry-picks (AID 687000);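 further: luminescent detection of adenylate kinase leaking from lysed yeast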
Details: C. neoformans lysis, adenylate kinase release luminescence, 4 h, 100% = twice the neutral-control signal; series mostly up to 15 µM

outcome, inactive:
Cc1ccc(NC(=O)C2(C)CCN2C(=O)CC2CCCC2)cc1 (configuration not stated), O=C(NCC[C@H]1CC[C@@H](NS(=O)(=O)c2ccc(F)cc2)[C@H](CO)O1)c1ccc2c(c1)OCO2, N#C[C@@H]1[C@@H](c2ccccc2)[C@@H](CO)N1C(=O)Cc1ccccc1, CCS(=O)(=O)N1CCCCN2[C@H](CO)[C@@H](c3ccc(-c4ccc(C#N)cc4)cc3)[C@@H]2C1, CO[C@H]1CN(C)C(=O)c2cc(NS(=O)(=O)c3ccc(C)cc3)ccc2OC[C@H](C)N(C)C[C@H]1C, CO[C@@H]1CN(C)C(=O)c2cc(NS(=O)(=O)c3ccc(C)cc3)ccc2OC[C@@H](C)N(C)C[C@@H]1C, COc1ccc(CN(C)C[C@@H]2OCCCC[C@H](C)Oc3ccc(N(C)C)cc3C(=O)N([C@H](C)CO)C[C@@H]2C)cc1
